Data reported in PubChem BioAssay (NCATS).
Results filed as inconclusive are left out. Values without a mark were called inactive. Calls of active or inactive are those of the source. The call rests on the fitted dose curve; in most records, active means well fitted inhibition curve with a large enough effect; inconclusive means small, poorly fitted or top-dose-only effect; inactive means flat fitted curve, though single readings scatter.

tested on: W2; test: qHTS profiling for inhibitors of Plasmodium falciparum proliferation (AID 504749); further: nearly all actives have a fitted effect of over 60% in size;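 on activity, negative = inhibition: 0% = DMSO vehicle and full inhibition = artemisinin control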; conditions: P. falciparum in erythrocytes, SYBR Green DNA, 72 h; series mostly up to 28.7 µM; activity, negative = inhibition: at the top concentration
Outline: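 In a 72 h erythrocytic culture (37 C, humidified, 5% CO2) at 2.5% hematocrit and 0.3% starting parasitemia, compounds were tested; SYBR Green I in detergent lysis buffer stained parasite DNA overnight.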
Potency means the concentration at half of the fitted maximal effect.

SMILES	activity, negative = inhibition	Potency
CC(C)CCC[C@@H](C)[C@H]1CC[C@H]2[C@@H]3CC[C@@H]4C[C@H](O)CC[C@]4(C)[C@H]3CC[C@]12C	-24.2%	–
ClC(Cl)Cl	20.9%	–
FC(F)(F)C(F)(F)C(F)(F)C(F)(F)C(F)(F)F	-6.34%	–
CC(CC=O)CCCC(C)(C)O (stereo not drawn)	-0.624%	–
CC(C)[C@H](N)C(=O)OCC(CO)OCn1cnc2c(=O)[nH]c(N)nc21 (stereo partly drawn)	-1.27%	–
CC(C)CCC[C@@H](C)[C@H]1CC[C@H]2[C@@H]3CC=C4C[C@@H](O)CC[C@]4(C)[C@H]3CC[C@]12C	0.233%	–
CC(C)c1ncc([N+](=O)[O-])n1C	5.38%	–
CCCc1ccc(C(=O)O)cc1	-1.67%	–
C=CC(=O)O	19.3%	–
COC(=O)CC[C@H](N)C(=O)O	3.97%	–
CN1C(=O)C[C@@H](C(=O)N[C@@H](Cc2cnc[nH]2)C(=O)N2CCC[C@H]2C(N)=O)NC1=O	12.6%	–
Cc1ncc(C[n+]2csc(CCOP(=O)(O)O)c2C)c(N)n1	-26.8%	–
O=C(O)COc1ccccc1/C=N/NC(=O)c1ccncc1	-2.42%	–
O=C(/C=C/c1cccc(F)c1)NC1CC1	-3.87%	–
CC(C)(Oc1ccc(C2CCCc3ccccc32)cc1)C(=O)O (stereo not drawn)	-18.1%	–
O=C(O)[C@H]1C(=CCO)O[C@H]2CC(=O)N12	10.6%	–
CN=C1C=CC(=C(c2ccc(N(C)C)cc2)c2ccc(N(C)C)cc2)C=C1	–	151 nM (active)
CO	5.31%	–
